Shown are actives, neighbours in structure and some others; about 1.1% of the full set was active somewhere.
AI-2 QS mod = Vibrio harveyi AI-2 quorum sensing modulators, primary screen, JMH597 strain, luminescence/OD600 ratio. Vibrio harveyi JMH597 AI-2 luminescence/OD600 ratio, 9 h; active compounds read low; strain lacks LuxN and CqsS sensors; 0 = neutral-control median. actives 0.4% (n = 300,000). activity change, % at 7.5 µM; in the data active = activity change below about -75%, passing the limit was not always enough;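 also: luminescence divided by OD600 gain over 9 h not by final OD600 alone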
NTR1 agonist = agonists of human NTR1, primary screen, imaging, U2OS cells, beta-arrestin-GFP, high content; activation, % at 20 µM; actives 0.17% (n = 330,000); NTR1-U2OS beta-arrestin-GFP spot imaging, agonist mode; Neurotensin receptor type 1 (Homo sapiens), P30989; AID 493036, 2011;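 active = activation at or above 40% of the spot to cytoplasm intensity ratio, with at least 20 cells analyzed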
VLA-4 inh = inhibition in human VLA-4 binding assay, primary screen, VLA-4 allosteric modulator project, MLPCN library, flow cytometry, VLA-4 expressing cells. Integrin alpha-4 (Homo sapiens), P13612. ligand binding flow cytometry. actives 0.2% (n = 330,000). inhibition, % (about 7 µM as worked out from the volumes in the protocol); in the data active = inhibition above about 50%
DSG3 Ab inh = inhibitors of pemphigus antibody binding to DSG3, primary screen, biochemical, bead-based, flow cytometry, scFv-GFP | DSG3-coupled beads, scFv-anti-DSG3-GFP binding; active compounds read low | AID 588358, 2011 | Desmoglein-3 (Homo sapiens), P32926 | actives 0.48% (n = 310,000) | binding (percent of control), % at 10 µM;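 active = binding more than 3 SD below its plate's average and above zero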;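 also: hits lower antibody fragment binding to DSG3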
Target sequence (P32926 whole entry, looked up, the tested form may be a part): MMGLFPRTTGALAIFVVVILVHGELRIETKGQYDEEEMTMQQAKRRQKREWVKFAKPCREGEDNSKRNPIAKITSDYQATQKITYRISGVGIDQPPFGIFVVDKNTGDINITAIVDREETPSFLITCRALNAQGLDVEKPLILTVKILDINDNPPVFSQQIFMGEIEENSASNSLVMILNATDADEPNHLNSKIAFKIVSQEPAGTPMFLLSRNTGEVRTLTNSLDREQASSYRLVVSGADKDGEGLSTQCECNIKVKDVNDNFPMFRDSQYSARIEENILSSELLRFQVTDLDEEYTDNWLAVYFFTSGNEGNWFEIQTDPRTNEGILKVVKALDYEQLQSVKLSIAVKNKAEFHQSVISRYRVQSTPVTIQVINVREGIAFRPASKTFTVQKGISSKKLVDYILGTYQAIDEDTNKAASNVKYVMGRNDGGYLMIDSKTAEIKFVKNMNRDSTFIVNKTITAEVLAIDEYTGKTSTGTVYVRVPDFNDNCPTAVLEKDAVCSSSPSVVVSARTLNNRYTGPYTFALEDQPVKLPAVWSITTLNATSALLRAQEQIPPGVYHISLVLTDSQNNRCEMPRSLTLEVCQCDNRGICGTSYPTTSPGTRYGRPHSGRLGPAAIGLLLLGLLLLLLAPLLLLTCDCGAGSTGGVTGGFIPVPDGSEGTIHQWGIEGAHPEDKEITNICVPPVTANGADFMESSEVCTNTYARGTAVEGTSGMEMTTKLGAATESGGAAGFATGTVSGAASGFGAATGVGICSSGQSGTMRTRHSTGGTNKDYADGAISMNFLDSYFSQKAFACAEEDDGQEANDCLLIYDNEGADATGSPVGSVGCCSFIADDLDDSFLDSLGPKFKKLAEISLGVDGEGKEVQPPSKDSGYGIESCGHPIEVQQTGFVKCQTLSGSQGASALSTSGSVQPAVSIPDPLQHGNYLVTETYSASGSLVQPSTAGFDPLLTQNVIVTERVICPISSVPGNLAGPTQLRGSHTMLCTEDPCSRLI
VLA-4 allo CP = retest of VLA-4 allosteric modulators, confirmation, cell-based, cherry-picked plates, U937, HUTS-21 LIBS antibody; shares compounds with VLA-4 inh; inhibition, % at 6.7 µM; actives 2% (n = 1,300); U937 cells, HUTS-21 LIBS mAb binding, flow cytometry; LDV ligand present at threefold Kd; in the data active = inhibition above about 40%
Of the large screens only hits and unclear results are named; the others gave an inactive call (follow-up assays come after a bar, where shown); ! = not active in a repeat.

O=C(/C=C/c1ccccc1)C1=C(O)C(=O)N(CCO)C1c1ccccc1[N+](=O)[O-] (stereo unspecified)	VLA-4 inh 51 | VLA-4 allo CP inactive
Cn1c(NC(=S)Nc2ccccc2)nc2ccccc21	none (no result: DSG3 Ab inh) | VLA-4 allo CP inactive
O=C(O)CSc1nc2ccc(C(=O)c3ccccc3)cc2[nH]1	none
CN1CCN(CCc2nc3cc(NC(=O)COc4ccc([N+](=O)[O-])cc4)ccc3n2C)CC1	none
COc1ccc(S(=O)(=O)Nc2ccc3c(c2)C(=O)N([C@H](C)CO)C[C@H](C)[C@@H](CN(C)S(=O)(=O)c2cn(C)cn2)OCCCC[C@H](C)O3)cc1	none (no result: AI-2 QS mod, NTR1 agonist, VLA-4 inh)
Cc1ccc(S(=O)(=O)N(C)C)cc1NC(=O)c1cc(S(=O)(=O)N2CCCCC2)ccc1N1CCOCC1	none (no result: AI-2 QS mod, VLA-4 inh) | VLA-4 allo CP inactive
COc1cc(CCCN2C(=O)C(=O)NC[C@@H]2CC2CCCCC2)cc(OC)c1OC	none
CCCc1ccc(OCCNC(=O)CC)cc1	VLA-4 inh 51 | VLA-4 allo CP inactive
Cc1ccc2c(c1)[nH]c1c(=O)n(CCCN3CCOCC3)cnc12	none
O=C(c1c(F)cccc1F)N1CCCC(c2nc(-c3ccc(F)cc3)no2)C1 (stereo unspecified)	none
CSc1ncccc1C(=O)Nc1cccc(S(=O)(=O)N2CCCCC2)c1	none (no result: AI-2 QS mod, DSG3 Ab inh)
O=[N+]([O-])c1cc2c(cc1C=Nc1ccccc1)OCO2	VLA-4 inh 50 | VLA-4 allo CP inactive
COc1cccc(NS(=O)(=O)c2cc(C)ccc2OC)c1	none
O=C(CCSc1nnc(-c2ccncc2)o1)Nc1ccc(Cl)cc1	VLA-4 inh 51 (no result: DSG3 Ab inh) | VLA-4 allo CP inactive
COC(=O)CCCNC(=O)c1ccc2oc(CCCc3ccccc3)nc2c1	none
O=C(Nc1nnc(Cc2ccccc2F)s1)Nc1ccccc1F	none
COc1cc2sc(-c3ccccc3OC)c(-c3ccc(OCCN4CCCCC4)cc3)c2cc1OC	none (no result: AI-2 QS mod) | VLA-4 allo CP inactive
CCCc1nc2cc(CC(=O)OC)ccc2o1	VLA-4 inh 72 | VLA-4 allo CP inactive
CCCn1c(N)c(N(CCOC)C(=O)c2cccc(S(=O)(=O)N3CCCc4ccccc43)c2)c(=O)[nH]c1=O	none
NC(=O)c1sc2nc(N3CCCCC3)c3c(c2c1N)CCCC3	none
CCNC(=O)Nc1cc(OC)c(OC)cc1C(=O)O	none
Cn1c(SCC(=O)Nc2nccs2)nnc1-c1ccncc1	none
COc1ccc(CN(C(=O)Cc2c[nH]c3ccccc23)C(C(=O)NC2CCCCC2)c2ccc(C)o2)cc1 (stereo unspecified)	none
COc1ccccc1N1CCN(CCCNc2cc(=O)n(C)c(=O)n2C)CC1	VLA-4 inh 55 | VLA-4 allo CP inactive
Cc1ccc2nc(-c3ccc(NC(=S)NC4CC(C)(C)NC(C)(C)C4)cc3)sc2c1	VLA-4 inh 54 | VLA-4 allo CP inactive
N=c1oc2ccc(Cl)cc2cc1C(=O)Nc1ccc(F)cc1	none
COc1ccc(NC(=O)CSc2nccn2Cc2ccco2)cc1OC	none
CCCNC(=O)Nc1cc(OCC)c(N2CCOCC2)cc1OCC	none
CC(C)Oc1cc(C(=O)N2CCC(N3CCCCC3)CC2)ccc1Nc1nnc(Cl)c(Nc2ccccc2S(C)(=O)=O)n1	none (no result: AI-2 QS mod, NTR1 agonist, VLA-4 inh)
COc1ccccc1-c1ccc([C@@H]2C[C@H]3[C@@H](CN2)CON3C)cc1	none (no result: AI-2 QS mod, NTR1 agonist, VLA-4 inh)
Cc1ccccc1-c1cnc2c(c1)C(=O)N([C@H](C)CO)C[C@@H](C)[C@H](CN(C)C(=O)c1ccncc1)O2	none (no result: AI-2 QS mod, NTR1 agonist, VLA-4 inh)
O=C(c1nnsc1S(=O)(=O)c1ccc(Cl)cc1)N1CCOCC1	none (no result: VLA-4 inh)
Cc1ccc2c(c1)/C(=C/c1ccccc1F)C(=O)N2	none | VLA-4 allo CP inactive
CCOc1ccc(CNC(=O)c2ccc3nc(N4CCOCC4)sc3c2)cc1	none | VLA-4 allo CP inactive
CN(CC(=O)NCc1ccccc1F)S(=O)(=O)c1ccc(Cl)cc1	none | VLA-4 allo CP inactive
CCCSC1=NN2CCCC(=O)N=C2S1	VLA-4 inh 50 (no result: DSG3 Ab inh) | VLA-4 allo CP inactive
COC(=O)CCC(=O)Nc1c(C)n(C)n(-c2ccccc2)c1=O	none
CN(CC(=O)Nc1ccc(F)cc1)C(=O)COC(=O)c1ccccc1	VLA-4 inh 50 | VLA-4 allo CP inactive
CN1C(=O)C(=O)/C(=C(/O)c2ccccc2)C1c1ccc([N+](=O)[O-])cc1 (stereo unspecified)	none
Cc1ccc(S(=O)(=O)c2ccc(Cl)cc2)cc1S(=O)(=O)N(C)CC(=O)O	none | VLA-4 allo CP inactive
Cc1cccc(C(C)C)c1NC(=O)c1cc2ccccc2o1	none
COc1cc(OC)c(C(=O)OC(C)C(=O)Nc2cccc(C(F)(F)F)c2)cc1OC (stereo unspecified)	none | VLA-4 allo CP inactive
CNS(=O)(=O)c1ccc2c(c1)oc(=O)c1cc(S(=O)(=O)NC)ccc12	none
COc1cc(CCCN2C(=O)C(=O)NC[C@@H]2C(C)O)cc(OC)c1OC (stereo partly specified)	none | VLA-4 allo CP inactive
CN(CCOc1ccccc1)C(=O)c1ccc(Cl)c(S(=O)(=O)N2CCCCC2)c1	none (no result: AI-2 QS mod)
Cc1cc(=O)oc2cc(OS(C)(=O)=O)ccc12	none | VLA-4 allo CP inactive
COc1cc(/C=C/C(=O)OCC(=O)Nc2c(C)n(C)n(-c3ccccc3)c2=O)ccc1OCC#N	VLA-4 inh 61 | VLA-4 allo CP inactive
COc1cc(C(=O)N/N=C/c2ccc(OC(=O)c3cccc(C)c3)c(OC)c2)ccc1O	none
CCCc1ccccc1OCCNC(=O)c1cc(=O)n(C)c(=O)n1C	none
Cc1c(NC(=O)CCC2CCCCC2)c(=O)n(-c2ccccc2)n1C	none | VLA-4 allo CP inactive
CC(=O)Nc1ccc(S(=O)(=O)N(C)CC(=O)OCC(=O)c2ccc[nH]2)cc1	none (no result: AI-2 QS mod, DSG3 Ab inh)
COCCn1c(-c2ccc3ccccc3c2)nc2c1c(=O)[nH]c(=O)n2CC(C)C	none
Cc1ccc(-n2nnnc2CCl)cc1	none (no result: NTR1 agonist, VLA-4 inh)
CCOC(=O)N1CCN(CC(O)COc2c(OC)cccc2OC)CC1 (stereo unspecified)	none
O=C(c1ccsc1)N1CCCC(N2CCOCC2)C1 (stereo unspecified)	none
CCSc1nnc(NC(=O)c2cnccn2)s1	none (no result: DSG3 Ab inh)
CCc1ccc(NC(=O)Cn2cnc([N+](=O)[O-])c2)cc1	VLA-4 inh 54 (no result: AI-2 QS mod) | VLA-4 allo CP inactive
CCOc1ccc(Nc2cc(C)nc3c(C)cccc23)cc1	none
O=C(Oc1ccc(F)cc1C(=O)/C=C/c1cccs1)c1cccc([N+](=O)[O-])c1	VLA-4 inh 50 | VLA-4 allo CP 41
C/C(=N\NS(=O)(=O)c1ccc([N+](=O)[O-])cc1)c1c[nH]c2ccccc12	none (no result: DSG3 Ab inh)
COc1cccc(CN(C(=O)Cc2c[nH]c3ccccc23)C(C(=O)NC2CCCCC2)c2ccc(C)o2)c1 (stereo unspecified)	none | VLA-4 allo CP inactive
CN(CC(=O)NCc1ccc2c(c1)OCO2)S(=O)(=O)c1ccc(Cl)cc1	none (no result: AI-2 QS mod)
Cc1c(NC(=O)C2CCCN2S(=O)(=O)c2ccccc2)c(=O)n(-c2ccccc2)n1C (stereo unspecified)	none | VLA-4 allo CP inactive
CCOC(=O)C1CCCN(S(=O)(=O)c2cc3[nH]c(=O)c(=O)[nH]c3cc2C)C1 (stereo unspecified)	VLA-4 inh 50 | VLA-4 allo CP inactive

Screens (PubChem BioAssay)
